The list is not random: actives were taken first. Their share in the collection is about 2.3%.
PfM18AAP inh-1 – PfM18AAP enzyme inhibition; inhibition, % at 7.35 µM; recombinant PfM18AAP, H-Glu-NHMec fluorogenic cleavage; 1.2% of 290,000 active;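 active = inhibition above the campaign mean inhibition over all tested compounds plus 3 SD, cut at about 28% in these data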;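 note: 0% = plate median of test compound wells and 100% = 2 mM ZnCl2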
DNA FID counter – counter-screen for HCV NS3 helicase inhibitors: DNA intercalator displacement; DNA fluorescent intercalator displacement, fluorescence; inhibition, % at 7.9 µM; 0.17% of 290,000 active; AID 1845; in the data active = inhibition above about 37%;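 note: 0% = vehicle and 100% = reference compound; higher means more ethidium bromide displaced from hairpin DNA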
Rce1 inhib – blocks yeast Ras-converting enzyme. Q03530. yeast membranes, quenched prenylated peptide cleavage fluorescence. calls only. 0.27% of 290,000 active. AID 2563;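 active = fall in fluorescence gain of 50% or more versus controls, with final raw signal at or below 3038400; inconclusive = same 50% fall but final raw signal above 3038400; inactive = fall in fluorescence gain under 50%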;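 note: plate controls were neutral control wells for no effect and wells lacking membranes for full effect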
Target sequence (Q03530 whole entry, looked up): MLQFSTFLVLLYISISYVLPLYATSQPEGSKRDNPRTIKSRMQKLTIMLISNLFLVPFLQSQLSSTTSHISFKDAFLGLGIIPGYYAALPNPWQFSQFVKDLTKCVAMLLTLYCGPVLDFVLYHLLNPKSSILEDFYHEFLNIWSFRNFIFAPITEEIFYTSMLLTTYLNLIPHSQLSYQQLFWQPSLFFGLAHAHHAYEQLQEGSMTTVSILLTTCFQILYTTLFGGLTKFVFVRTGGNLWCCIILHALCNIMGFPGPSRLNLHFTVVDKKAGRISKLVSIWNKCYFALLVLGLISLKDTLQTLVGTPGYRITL
Kir21 inh – blocks the mouse Kir2.1 inward-rectifier potassium channel; B-score at 10 µM; P35561; HEK293-Kir2.1, FluxOR thallium flux fluorescence; active compounds read low; AID 1672; 0.85% of 310,000 active;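 active = fluorescence ratio B-score at or below minus 3 SD of library scores, with starting-brightness B-score within 2 SD, cut at about -4.2 in these data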;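 note: channel flux triggered by added potassium and thallium sulfate stimulus; B-score of peak minus minimum fluorescence over baseline after thallium stimulus; more negative B-score means stronger Kir2.1 block with less thallium influx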
PfM18AAP inh-2 – confirmation of Plasmodium falciparum M18 aspartyl aminopeptidase inhibitors. shares compounds with PfM18AAP inh-1. recombinant PfM18AAP, H-Glu-NHMec fluorogenic cleavage. inhibition, % at 7.35 µM. 28% of 2,400 active. AID 2170;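 active = mean inhibition over replicate wells above the hit cutoff set for the earlier primary screen, cut at about 29% in these data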;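 note: 0% = median of test compound wells and 100% = 2 mM ZnCl2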
CTSL1 counter – Cathepsin L (human) inhibition, confirmation; shares compounds with PfM18AAP inh-1; purified cathepsin L1, Z-Leu-Arg-MCA fluorescence; inhibition, % at 5.96 µM; 2,400 tested, under 10 active; AID 2178;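 active = average inhibition across replicates above the hit cutoff set in the earlier primary screen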;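 note: 0% = median of test compound wells and 100% = Z-Phe-Ala-diazomethylketone 1 µM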
* hit, by the source's call; i = inactive; ? = inconclusive; · = no result shown; + = active, no number.

SMILES	PfM18AAP inh-1	DNA FID counter	Rce1 inhib	Kir21 inh	PfM18AAP inh-2	CTSL1 counter
COc1cc2c(cc1OC)C(C)N(C(=O)Nc1ccc(F)cc1)CC2 (configuration not stated)	-15	-14	i	2.2	·	·
COc1cccc(CN2CC(C(=O)NCc3cccc(N4CCCC4)c3)CCC2=O)c1 (configuration not stated)	25	-27	i	0.07	·	·
O=C(NCC(=O)N1CCN(c2ccccc2O)CC1)C1CCCCC1	·	·	i	-0.95	·	·
C=CCc1ccc(OCCn2cncn2)c(OC)c1	-2	-5	i	2	·	·
Oc1ccc(N2CCN(CC(O)c3ccccc3)CC2)cc1 (configuration not stated)	51*	-2	i	0.22	-22	0
O=C(c1ccco1)N1CCN(CCOCCOc2cccc3ccccc23)CC1	1	-13	i	1.6	·	·
CC1CC(C)(C)CC2(C1)NC(=S)N(c1ccccc1)N2 (configuration not stated)	36*	-4	i	·	-48	-14
O=C(CCc1ccccc1)N=C1SC2CS(=O)(=O)CC2N1Cc1ccccc1 (configuration not stated)	-4	-39	i	-1.6	·	·
Cc1ccc2oc(=O)c(/C=C(\O)c3ccco3)nc2c1	50*	-1	i	-0.32	21	4
Oc1ccc(CN2CCCCC2)c2cccnc12	10	-1	i	-1.4	·	·
COc1cccc(O)c1CN1CCC(n2nccc2NC(=O)c2ccc3c(c2)OCO3)CC1	3	4	i	-0.74	·	·
CCSc1nnc(Cn2c(=O)sc3ccccc32)n1C	-9	-3	i	-1.5	·	·
CN1C(=O)c2ccc(C(=O)NC3CCCCC3)cc2C1=O	-7	-1	·	-0.04	·	·
COc1ccc(NCc2nnc(-c3ccccc3)o2)cc1	-4	-15	i	-0.49	·	·
COCCCN1C(=O)/C(=C\c2ccc3c(c2)OCO3)C(C(=O)OC)=C1C	52*	-7	i	1.1	-27	3
Cc1c(CC(=O)NCC(C)C)c(=O)oc2cc3c(cc12)CCC(C)(C)O3	1	-34	i	-0.75	·	·
CCc1ccccc1NC(=O)NNC(=O)c1ccc2ccccc2c1O	39*	-12	i	-0.16	3	-1
Cc1ccc(S(=O)(=O)Nc2cc(Cl)c(O)c3ncccc23)cc1	39*	-10	i	-2.9	18	-2
Cc1ccc(C2C3=C(CCCC3=O)Nc3[nH]c(=S)[nH]c(=O)c32)cc1 (configuration not stated)	40*	-36	i	0.01	38*	4
CCNC(=O)COc1ccc(Br)cc1Cl	-3	4	i	-0.11	·	·
COc1ccc(NC(=O)c2ccc3c(c2)NC(=O)CS3)cc1S(=O)(=O)Nc1ccc(Br)cc1	32*	-16	i	-0.26	13	5
Cc1cc(C(=O)Nn2cnnc2)ccc1[N+](=O)[O-]	46*	2	i	0.29	51*	6
NNC(=O)CNC(=O)CNS(=O)(=O)c1ccccc1	3	-4	i	-0.01	·	·
COc1cccc(/C=C/C(=O)c2c(O)cc(C)oc2=O)c1O	3	-14	i	-0.21	·	·
CC(=O)Nc1ccc(NC(=O)c2ccc(NC(=O)c3ccccc3)cc2)cc1	-19	-9	i	1.4	·	·
SMILES	PfM18AAP inh-1	DNA FID counter	Rce1 inhib	Kir21 inh	PfM18AAP inh-2	CTSL1 counter
CC1CCN(C(=O)CSc2nc3[nH]ncc3c(=O)[nH]2)CC1	33*	4	i	-0.17	-26	-7
COc1cccc2sc3ccc(NCCC4CCCN4C)cc3c(=O)c12 (configuration not stated)	33*	-4	i	-0.79	-45	-2
CN(C)/C=C(/C(=O)c1ccc(Cl)cc1)n1cncn1	40*	-8	i	0.19	0	2
COc1ccccc1CNC(=O)Cn1c(=O)c2cccn2c2cccnc21	-18	-15	i	-0.1	·	·
Cc1cc(SCC(=O)N/N=C/c2ccc(O)c(O)c2)c(C)cc1Br	54*	-6	i	-0.01	36*	-3
O=S(=O)(c1ccc(NC(=S)N/N=C/c2ccc(O)c(O)c2)cc1)N1CCOCC1	57*	-2	i	-0.79	34*	-1
O=C(Nc1cccc(S(=O)(=O)N2CCCCC2)c1)C1CC(=O)N(c2ccc3c(c2)OCCO3)C1 (configuration not stated)	5	-31	i	2.4	·	·
Cc1cccc(NCc2ccc(Br)cc2)n1	7	-4	i	-1	·	·
CNC(=S)/N=C(/Nc1ccccc1)c1ccccc1	44*	-4	i	0.89	-28	0
CC(/C=C/c1ccccc1)=N\Nc1nc(C)cc(C)n1	39*	-4	i	3.5	-35	-1
NC(=S)Nc1cccc2cccnc12	32*	2	i	-0.15	1	2
Cc1ccc(S(=O)(=O)N/N=C\c2cc3c(cc2Br)OCO3)cc1	12	-2	i	0.24	·	·

Compound activity (PubChem BioAssay)
